High-throughput results: PubChem, National Center for Advancing Translational Sciences (NCATS)
An excerpt weighted towards active compounds, which were near 8.1% of everything screened.
Epigenetic reg = regulators of epigenetic silencing causing reporter derepression in mouse cells; AID 1865; Potency, µM (doses to about 53.9 µM), without a hit: top-dose GFP activation, actives largely listed as activators; murine LDR cells, GFP reporter derepression, 30 h; actives 0.2% (n = 280,000); note: % of control where 0% means no effect; nearly all actives have a fitted effect of over 60% in size
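Reporter derepression read as number of fluorescent GFP-positive objects, 20-120 um in size, counted by laser-scanning cytometer. Mouse LDR line with an epigenetically silenced CMV-GFP locus; compound incubation 30 h, 37 C.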
VP16 counter = counter-screen for ROR gamma inhibitors: Gal4-VP16 reporter; Drosophila S2 Gal4-VP16 UAS-luciferase, luminescence, 20 h; Potency, µM (titrated, usually from 53.6 µM), without a hit: top-dose activity, negative = inhibition, actives largely listed as inhibitors; actives 3.5% (n = 310,000);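 note: Gal4-VP16 expression switched on by copper sulfate through the metallothionein promoter; % is set by controls: 0 for no effect and ±100 for the full control effect; nearly all actives have a fitted effect of over 50% in size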
RORgamma inh = inhibitors of mouse ROR gamma transcriptional activity; P51450; Drosophila S2 Gal4-RORgamma UAS-luciferase reporter, 20 h; Potency, µM (highest dose often 53.6 µM), for inactives: at the highest dose activity change, negative = inhibition, usual class: inhibitors; actives 5.4% (n = 310,000); note: % is set by controls: 0 for no effect and ±100 for the full control effect; nearly all actives have a fitted effect of over 60% in size
Target sequence (P51450 whole entry, looked up, the tested form may be a part): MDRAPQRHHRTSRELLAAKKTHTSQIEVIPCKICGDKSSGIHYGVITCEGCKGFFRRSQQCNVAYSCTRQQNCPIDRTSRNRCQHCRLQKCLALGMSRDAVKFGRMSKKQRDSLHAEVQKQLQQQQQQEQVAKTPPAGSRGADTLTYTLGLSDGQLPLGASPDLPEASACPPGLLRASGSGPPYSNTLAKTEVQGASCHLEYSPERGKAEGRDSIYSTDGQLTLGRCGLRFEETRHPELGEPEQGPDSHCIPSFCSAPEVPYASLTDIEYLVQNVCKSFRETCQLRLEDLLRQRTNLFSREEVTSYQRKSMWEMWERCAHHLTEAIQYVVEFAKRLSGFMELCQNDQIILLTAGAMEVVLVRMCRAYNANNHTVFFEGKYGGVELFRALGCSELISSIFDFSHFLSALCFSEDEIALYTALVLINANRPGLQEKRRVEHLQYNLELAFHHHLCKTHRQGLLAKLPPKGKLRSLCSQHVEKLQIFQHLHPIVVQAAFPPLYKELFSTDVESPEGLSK
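Schneider cells (Drosophila), stable Gal4 DBD–ROR gamma + UAS-luc; 1 hr cmpd preincubation; Cu2+ induction 700 uM final; 20 hr ambient; luminescence.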
PINK1 modulator = PINK1 expression modulation. PINK1 immunofluorescence, high-content cytometry, 24 h. Potency, µM (highest dose often 76.6 µM), inactives show at the highest dose activation (PINK1 increase), most hits filed as activators. actives 0.2% (n = 410,000); active = well fitted activation curve with a large enough effect; inconclusive = small, poorly fitted or top-dose-only effect; cell line not stated here; note: % of control where 0% means no effect; nearly all actives have a fitted effect of over 65% in size
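Fluorescence from anti-PINK1 antibody, together with nuclear and cell stains, was scanned on a laser-scanning cytometer. Before staining, stable-line cells were incubated 24 hours with compounds at 5 concentrations; primary antibody 12 h at 10 degrees C.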
ClpP mod = qHTS Assay for Activators of ClpP | ATP-dependent Clp protease proteolytic subunit (Bacillus subtilis (strain 168)), P80244 | purified B. subtilis ClpP, FRET peptide cleavage, 20 min | Potency, µM (highest dose often 57.5 µM), without a hit: top-dose activity change, negative = active | actives 1.9% (n = 340,000); active = well fitted falling curve with a large enough effect; inconclusive = small, poorly fitted or top-dose-only effect; inactive = no such curve, though single readings can be large or run the other way; note: the source files actives as falling curves though it sought activators and does not explain the sign; nearly all actives have a fitted effect of over 65% in size
Target sequence (P80244 whole entry, looked up): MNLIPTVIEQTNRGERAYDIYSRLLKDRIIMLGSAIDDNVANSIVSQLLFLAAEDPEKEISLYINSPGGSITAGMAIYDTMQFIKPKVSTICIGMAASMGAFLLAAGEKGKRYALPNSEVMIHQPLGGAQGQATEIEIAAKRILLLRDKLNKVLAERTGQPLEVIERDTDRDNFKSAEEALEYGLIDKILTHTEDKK
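Purified B. subtilis ClpP, 10 microg/mL final in Tris/HCl pH8 with KCl, BSA, glycerol and Tween-20, cleaved an Abz/nitrotyrosine-quenched decapeptide. Fluorescence (ex 320, em 430) was read at 0 and 20 min at room temperature. Delta was normalized to 5.8 microM ADEP and DMSO/no-enzyme controls.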
Sfp inh = blocks B. subtilis Sfp PPTase activity; Biochemical Sfp PPTase activity, qHTS; actives 3.5% (n = 310,000); Q9F4F7; Potency, µM, inactives show largest response in the series, negative = inhibition, hits mostly inhibitors;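 note: the enzyme is Sfp with the accession as filed and its product quenches rhodamine fluorescence; 0% = enzyme reaction without inhibitor and -100% = no enzyme wells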
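Step 1, compound plus 15 nM Sfp-PPTase, 15 min, room temperature. Step 2, add rhodamine-CoA (5 uM) and BHQ-2-YbbR (12.5 uM). Step 3, read 525/598 nm fluorescence at 0 and 30 min.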
Starred values were filed as active, the others as inactive; ? = inconclusive; . = no result given; [ ] = another dose, or the depositor's remark. Unless noted, calls come from the whole dose curve; as a rule, active = well fitted curve in the direction sought with a large enough effect; inconclusive = small, poorly fitted or top-dose-only effect, or another doubt; inactive = no such curve, though single readings can be large; an effect the other way counts as inactive or inconclusive. Potency is the fitted concentration of half-maximal effect.

SMILES	Epigenetic reg	VP16 counter	RORgamma inh	PINK1 modulator	ClpP mod	Sfp inh
COc1ccc(OCC(=O)Nc2cccc(-c3nc4ccccc4s3)c2C)cc1	1.6%	.	.	2.4%	-0.2%	.
CCOc1cccc2sc(N(CCN(CC)CC)C(=O)c3ccco3)nc12	0.8%	.	.	-0.2%	?	.
COc1ccc(-c2nc(CN3CCN(Cc4cccc(Cl)c4)CC3)c(C)o2)cc1	.	?	11.2µM*	8.3%	-1.5%	2.1%
COC(=O)C1=C(C)N(Cc2ccccc2)C2=C(C(C)=O)C[C@@](O)(C(=O)OC)C(=O)N2C1c1ccccc1 (stereo partly specified)	-0.8%[10.1 µM]	5.7%[10 µM]	4.9%[10 µM]	.	.	-5.8%
O=C(COC(=O)/C=C/c1ccco1)Nc1ncc(C(F)(F)F)cc1Cl	1.0%	?	-2.4%	1.9%	2.1%	39.8µM*
COc1cc(/C=C/C(=O)O)ccc1O	0.8%	4.0%	1.7%	0.1%	?	5.9%
CCOc1ccccc1N(CC(=O)NCC1CCCO1)C(=O)CCC(=O)Nc1cc(C)on1 (stereo unspecified)	.	7.6%	-37.0%	2.1%	-2.2%	8.4%
Cc1cc(NC(=O)CC2CCCC2)n(-c2nc3ccccc3[nH]2)n1	0.0%	3.55µM*	1.78µM*	2.4%	19.1%	11.6%
Cc1nnc(N/N=C/c2ccco2)n1N	-1.8%	12.6µM*	11.2µM*	4.8%	.	-15.4%
COc1ccccc1-c1cc(C(F)(F)F)n2ncc(S(=O)(=O)c3ccccc3)c2n1	-1.1%	-9.1%	-42.7%	2.0%	28.2µM*	4.2%
CCNC(=O)c1sc(=S)n(-c2ccc(C)cc2)c1N	-3.4%	1.3%	4.3%	5.2%[38.3 µM]	-0.4%	56.2µM*
CC(=O)N1CCN(C(c2ccccc2)c2ccccc2)CC1	.	.	27.6%	.	0.2%	.
COc1ccc(C(=O)NC(=S)Nc2cccc(Cl)c2N2CCOCC2)cc1[N+](=O)[O-]	-1.7%	5.01µM*	1.78µM*	20.9%[38.3 µM]	-0.2%	-6.7%
C=CCn1c(-c2ccc(C)cc2)nc2ccccc21	-0.3%	-5.9%	?	0.1%[38.3 µM]	7.08µM*	7.2%
CSc1ccccc1C(=O)Nc1nc2ccccc2c(=O)[nH]1	0.5%	?	44.0%	-0.7%	.	3.7%
NC[C@@H]1O[C@H](c2ccccc2)Cc2c1ccc(O)c2O	-0.2%	25.1µM*	28.2µM*	.	.	79.4µM*
NC(=O)CSc1nc2cc([N+](=O)[O-])ccc2n1-c1cccc(C(F)(F)F)c1	0.0%	-6.1%	?	0.0%	-3.1%	-8.8%
COc1ccc(CN2CCOc3ccc(C(O)c4cccnc4)cc3C2)cc1O (stereo unspecified)	.	.	.	0.7%	.	.
CC(C)CC(=O)Nc1ccc(C(=O)OCc2cc(=O)n3nc(C(C)C)sc3n2)cc1	-2.1%	.	.	1.1%	-3.2%	.
Cn1c(-c2c(N)n(-c3ccccc3)c3nc4ccccc4nc23)nc2ccccc21	3.1%	3.55µM*	1.12µM*	6.4%	-4.3%	-1.7%
O=c1c2ccccc2c(C=NCc2ccccn2)c(O)n1-c1ccccc1Cl	5.9%	?	11.2µM*	0.4%	.	-15.4%
CCOC(=O)Nc1ccc([N+](=O)[O-])cc1OC	.	.	.	1.0%	-0.1%	.
CC1CCN(C(=O)c2[nH]cnc2C(=O)N[C@@H](Cc2ccccc2)C(=O)OC(C)(C)C)CC1	.	20µM*	?	0.2%	0.9%	12.1%
COc1ccc(C(=O)NC(=S)N2CCCCC2)cc1[N+](=O)[O-]	0.0%	1.26µM*	0.891µM*	2.0%	0.9%	14.4%
Cn1c(SCc2nnc(-c3ccccc3Br)o2)nc2sc3c(c2c1=O)CCC3	0.5%	-2.3%	9.4%	3.7%[38.3 µM]	-0.9%	79.4µM*
SMILES	Epigenetic reg	VP16 counter	RORgamma inh	PINK1 modulator	ClpP mod	Sfp inh
COc1ccc(Br)cc1CNC(=O)CCSCc1ccc(C)cc1	-2.3%	.	.	0.2%	-3.7%	.
C=CCn1c(-c2cc3c(s2)CCC(CC)C3)n[nH]c1=S (stereo unspecified)	0.0%	?	2.24µM*	1.2%	.	22.0%
CC(C)Cn1c(=O)c2sccc2n2c(CCCC(=O)NCC(C)c3ccccc3)nnc12 (stereo unspecified)	-0.1%	.	.	-0.3%	?	.
CO[C@H]1/C=C\O[C@@]2(C)Oc3c(C)c(O)c4c(O)c(c(C=NN5CCN(C6CCCC6)CC5)c(O)c4c3C2=O)NC(=O)C(C)=CC=C[C@H](C)[C@H](O)[C@@H](C)[C@@H](O)[C@@H](C)[C@H](OC(C)=O)[C@H]1C	.	.	.	2.8%	2.3%	.
O=c1c2ccccc2c(C=NCc2ccccn2)c(O)n1-c1ccccc1	-1.0%	-16.4%	?	14.7%	-14.4%	14.6%
O=C(Cn1ncn2c(cc3ccccc32)c1=O)NCCC1=CCCCC1	2.1%	1.1%	9.0%	-0.3%[38.3 µM]	22.4µM*	6.5%
CC1CCc2c(sc(NC(=O)C3CCCO3)c2C#N)C1 (stereo unspecified)	0.0%	9.8%	1.1%	0.5%	-1.3%	6.6%
COc1ccc(CC(=O)N(Cc2ccccc2)c2cccc(C)c2)cc1OC	.	14.9%	-18.6%	-0.5%	-1.4%	10.3%
O=C1NC(=O)C2C3C=CC(C3)C12 (stereo unspecified)	.	4.3%	-7.2%	.	.	9.8%
CCC1CCCCN1CC(O)Cn1c2ccccc2n2c(=O)cc(C)c(C#N)c12 (stereo unspecified)	2.6%	-15.0%	-5.9%	-0.5%	28.2µM*	21.3%
O=C(c1nc2nc(-c3ccccc3)cc(C(F)(F)F)n2n1)N1CCCCC1	-1.0%	-3.4%	36.7%	4.9%[38.3 µM]	28.2µM*	-7.6%
O=C1NN(c2cccc(Br)c2)C(=O)/C1=C\c1ccccc1	.	-9.6%	-0.3%	2.7%	.	79.4µM*
COc1ccc2c(c1)CCC/C2=N\Nc1nc(C(=O)NN)cs1	-1.0%	12.6µM*	3.55µM*	2.6%	.	0.8%
Cc1ccc2cc3cc(C(=O)N4CCN(c5ccccc5)CC4)oc3nc2c1	0.8%	.	.	-0.3%	-5.9%	.
COc1cc([N+](=O)[O-])ccc1NC(=O)CCCOc1cccc(C)c1C	0.0%	?	20µM*	1.4%[38.3 µM]	-2.0%	6.3%
O=C/C(=C\Nc1ccc(S(=O)(=O)CCO)cc1)c1nc2cc(Cl)ccc2o1	-0.2%	-15.1%	8.91µM*	0.2%	.	1.0%
Cc1ccc(NC(=O)c2cnccn2)cc1	2.3%	2.2%[10 µM]	0.3%	0.5%	.	11.8%
CCCCSc1nc(-c2ccc(OC)cc2)ccc1C#N	-1.1%	.	.	-0.9%	4.0%	.
COc1cccc(/C=N/Nc2ncnc3scc(-c4ccccc4)c23)c1OC	1.8%	3.16µM*	3.98µM*	?	-5.5%	-15.7%
COc1ccc(OC)c(/C=N/n2c(COc3ccccc3)n[nH]c2=S)c1	.	-15.8%	?	0.4%	8.0%	-0.1%
COc1ccc(Cl)cc1NC(=O)Cn1c(=O)n(Cc2nc(C)no2)c(=O)c2ccccc21	2.2%	.	.	0.2%	-2.4%	.
COc1cc(/C=C/C(=O)OCC(=O)Nc2ccc(S(=O)(=O)N3CCCC3)cc2)ccc1O	-1.9%	21.4%	17.5%	0.4%	-14.4%	-7.8%
Cc1ccc(Nc2nc3ccc(C)cc3nc2-n2nc(C)cc2C)c(C)c1	2.4%	.	.	0.1%	-6.2%	.
N/C(=N\c1nc2ccccc2o1)NC(=O)c1ccccc1F	0.0%	7.94µM*	2.51µM*	14.7%	-0.7%	24.8%
